# Reference: PubChem BioAssay (Tox21)
# A number with no mark means an inactive call. Records with an inconclusive call do not appear. Entries that show only a call come without a potency. The source made the active and inactive calls. Unless noted, calls follow the shape of the full dose curve.
# Columns and labels:
# [1] = Nuclear factor erythroid 2-related factor 2/antioxidant responsive element (Nrf2/ARE) small molecule agonists: qHTS cell viability counter screen in human keratinocytes (AID 1919968; active = well fitted curve in the direction sought with a large enough effect in the repeat runs; an effect the other way counts as inactive or inconclusive; also: nearly all actives have a fitted effect of over 55% in size; also: potency is read from the fitted curve at half-maximal effect)
# Summary of the method: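 After a 5 h attachment period, ARE-reporter keratinocytes were dosed with compounds in DMSO and then cultured 23 h at 37 C. Cell viability came from CellTiter-Fluor signal read after a further 1 h.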
# [2] = Nuclear factor erythroid 2-related factor 2/antioxidant responsive element (Nrf2/ARE) small molecule agonists: luciferase reporter gene qHTS assay in human keratinocytes (AID 1919969); also: nearly all actives have a fitted effect of over 35% in size; also: potency is read from the fitted curve at half-maximal effect
# [3] = target: Gonadotropin-releasing hormone receptor (Homo sapiens) (UniProt P30968); assay: Human gonadotropin-releasing hormone receptor (GnRHR) small molecule agonists, calcium flux assay in GnRHR-HEK293 cells (AID 1920063); also: nearly all actives have a fitted effect of over 35% in size
# Summary of the method: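 We seeded human GnRHR-expressing HEK293 cells for 18 hours, loaded them with calcium dye for an hour at 37 C, added test compounds, and recorded fluorescence intensity kinetically for three minutes.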
# [4] = target: KiSS-1 receptor (Homo sapiens) (UniProt Q969F8); assay: Human kisspeptin (KISS1R) small molecule agonists, calcium flux assay in KISS1R-HEK293 cells (AID 1920064; active = well fitted curve in the direction sought with a large enough effect in the repeat runs; an effect the other way counts as inactive or inconclusive)
# Summary of the method: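 Kinetic calcium assay, 1 s sampling over 3 min at Ex/Em 480/540, in HEK293 cells engineered with human KISS1R; compounds delivered in DMSO after 1 h dye loading.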
# [5] = G protein-coupled receptor (GPCR) small molecule agonists, calcium flux assay: HEK293 wild type cell line counter screen (AID 1920065)
# Summary of the method: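 Calcium-sensitive dye, loaded 1 h at 37 C into cells cultured 18 h, reports compound-evoked calcium release as fluorescence (Ex/Em 480/540), measured over 3 min. Agonist mode; 15-point titrations, triplicate.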
# [6] = p53 small molecule agonists, cell-based qHTS assay with human liver microsomes (AID 1963577)
# Summary of the method: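 p53RE-bla cells, 4,000/well, compound added after 5 h, with human liver microsomes 0.5 mg/mL and NADPH 0.5 mg/mL final; 16 h at 37 C, then LiveBLAzer 2 h RT, fluorescence.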
# [7] = p53 small molecule agonists, cell-based qHTS assay with rat liver microsomes (AID 1963578)
# Summary of the method: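 p53RE-bla cells, 4,000/well, pre-incubated 5 h, then given compounds plus rat liver microsomes (0.5 mg/mL final) and NADPH (0.5 mg/mL final). Incubation 16 h at 37 C; beta-lactamase reporter read by LiveBLAzer fluorescence after 2 h at room temperature.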
# [8] = p53 small molecule agonists, cell-based qHTS assay with rat liver microsomes: qHTS cell viability counter screen (AID 1963580); also: nearly all actives have a fitted effect of over 45% in size; also: potency is read from the fitted curve at half-maximal effect
# Summary of the method: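 In HCT-116 cells carrying a p53 response element-bla reporter, compounds were metabolically activated in situ by rat liver microsomes with NADPH over 16 h. Cell ATP content then served as the cytotoxicity measure.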
# [9] = p53 small molecule agonists, cell-based qHTS assay: qHTS cell viability counter screen (AID 1963581); also: nearly all actives have a fitted effect of over 45% in size; also: potency is read from the fitted curve at half-maximal effect
# Summary of the method: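 Following 5 h attachment, HCT-116 p53RE-bla cells took up compound for 16 h at 37 C; the reporter was read with B/G FRET substrate (2 h RT), and viability then via CellTiter-Glo ATP luminescence.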
# [10] = target: 5-hydroxytryptamine receptor 2A (Homo sapiens) (UniProt P28223); assay: 5-hydroxytryptamine receptor 2A (HTR2A) small molecule antagonists, cell-based qHTS assay (AID 1963586); also: nearly all actives have a fitted effect of over 45% in size; also: potency is read from the fitted curve at half-maximal effect
# Summary of the method: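 Antagonist-mode intracellular calcium assay: DOI (4 nM) added after 5 min compound pre-incubation at room temperature to dye-loaded HTR2A-CHO cells. Fluorescence followed for 3 min, sampled every second.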
# [11] = target: Muscarinic acetylcholine receptor M1 (Homo sapiens) (UniProt P11229); assay: Cholinergic receptor muscarinic 1 (CHRM1) small molecule antagonists, cell-based qHTS assay (AID 1963588); also: nearly all actives have a fitted effect of over 40% in size
# Summary of the method: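 CHRM1-CHO calcium-flux assay, antagonist mode. Cells were seeded 18 h, dye-loaded 1 h at 37 C and given compound for 5 min at RT, then acetylcholine was added at 50nM. FDSS fluorescence was read 3 min; 15 concentrations, three runs.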
# [12] = target: Muscarinic acetylcholine receptor M1 (Homo sapiens) (UniProt P11229); assay: Cholinergic receptor muscarinic 1 (CHRM1) small molecule agonists, cell-based qHTS assay (AID 1963589); also: nearly all actives have a fitted effect of over 35% in size
# Summary of the method: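 Measures agonist-induced intracellular calcium rise. Stable human CHRM1 CHO line, 1 h dye load at 37 C, compounds from DMSO, kinetic fluorescence read.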
# [13] = target: D(2) dopamine receptor (Homo sapiens) (UniProt P14416); assay: Dopamine D2 receptor (DRD2) small molecule agonists, cell-based qHTS assay (AID 1963594); also: nearly all actives have a fitted effect of over 35% in size
# Summary of the method: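 HEK293 cells stably expressing DRD2 were cultured 24 h at 37 C, then given Ro20-1724 (0.1 mM final) and compounds for 10 min at room temperature. NKH477 (200nM) was then added for 30 min. cAMP was read by HTRF.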
# [14] = target: D(2) dopamine receptor (Homo sapiens) (UniProt P14416); assay: Dopamine D2 receptor (DRD2) small molecule antagonists, cell-based qHTS assay (AID 1963595; active = well fitted inhibition curve with a large enough effect in the signal ratio in the repeat runs, with a control signal flat; the % refers to the signal ratio)
# Summary of the method: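 Antagonist mode in DRD2-HEK293 cells: after compound addition with 0.1 mM Ro20-1724, cells received quinpirole (12 nM) and NKH477 (200 nM) for 30 min at room temperature; HTRF cAMP read after 1 h detection.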
# [15] = p53 small molecule agonists, cell-based qHTS assay with human liver microsomes: qHTS cell viability counter screen (AID 1963579); also: nearly all actives have a fitted effect of over 45% in size; also: potency is read from the fitted curve at half-maximal effect
# Summary of the method: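 p53RE-bla cells, 4,000/well, dosed 5 hours after plating, with human liver microsomes (0.5 mg/mL final) plus NADPH (0.5 mg/mL final), 16 hours at 37 C. Viability read as CellTiter-Glo luminescence after 30 min at room temperature.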
# [16] = target: 5-hydroxytryptamine receptor 2A (Homo sapiens) (UniProt P28223); assay: 5-hydroxytryptamine receptor 2A (HTR2A) small molecule agonists, cell-based qHTS assay (AID 1963587); also: nearly all actives have a fitted effect of over 30% in size; also: potency is read from the fitted curve at half-maximal effect
# Summary of the method: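 HTR2A-CHO cells, plated 18 h at 37 C/5% CO2, dye-loaded 1 h at 37 C; compounds in DMSO added by pin tool (agonist mode). Intracellular calcium flux read as kinetic fluorescence on FDSS over 2 min at 1 s intervals.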
# [17] = cAMP Responsive Elements (CRE) small molecule antagonists, cell-based qHTS assay (AID 1963591; active = well fitted inhibition curve with a large enough effect in the signal ratio in the repeat runs, not every such curve was filed as active; the % refers to the signal ratio)
# Summary of the method: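 HEK293T cells carrying a CRE-driven beta-lactamase reporter receive compound and NKH477 (0.25 uM final) for 3 h. Fluorescence from LiveBLAzer B/G FRET substrate is read after 2 h at room temperature.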
# [18] = target: Beta-2 adrenergic receptor (Homo sapiens) (UniProt P07550); assay: Adrenergic beta2 receptor (ADRB2) small molecule antagonists, cell-based qHTS assay (AID 1963592); also: nearly all actives have a fitted effect of over 50% in size; also: potency is read from the fitted curve at half-maximal effect
# Summary of the method: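 Cells (CHO, stable ADRB2 overexpression) incubated 18-20hr at 37C; compounds added from DMSO; agonist mix (1nM isoproterenol, 100uM IBMX, 25uM Ro-20-1724) added; 0.5hr RT; d2-cAMP and anti-cAMP-cryptate added; 1hr RT; 665/615 nm read.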
# [19] = p53 small molecule agonists, cell-based qHTS assay (AID 1963582; active = well fitted activation curve with a large enough effect in the signal ratio in the repeat runs, not every such curve was filed as active; the % refers to the signal ratio)
# Summary of the method: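 In this cell-based concentration-response screen, a p53 response element drives beta-lactamase; cells received DMSO-borne compounds after 5 h culture and were incubated a further 16 h before FRET substrate development.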
# [20] = cAMP Responsive Elements (CRE) small molecule agonists, cell-based qHTS assay (AID 1963590)
# Summary of the method: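 A CRE-responsive beta-lactamase reporter in HEK 293T cells was used. Treatment ran 3 h at 37 C; detection used LiveBLAzer B/G FRET substrate for 2 h at room temperature.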
# Chain of Muscarinic acetylcholine receptor M1 (Homo sapiens) (P11229 whole entry, looked up): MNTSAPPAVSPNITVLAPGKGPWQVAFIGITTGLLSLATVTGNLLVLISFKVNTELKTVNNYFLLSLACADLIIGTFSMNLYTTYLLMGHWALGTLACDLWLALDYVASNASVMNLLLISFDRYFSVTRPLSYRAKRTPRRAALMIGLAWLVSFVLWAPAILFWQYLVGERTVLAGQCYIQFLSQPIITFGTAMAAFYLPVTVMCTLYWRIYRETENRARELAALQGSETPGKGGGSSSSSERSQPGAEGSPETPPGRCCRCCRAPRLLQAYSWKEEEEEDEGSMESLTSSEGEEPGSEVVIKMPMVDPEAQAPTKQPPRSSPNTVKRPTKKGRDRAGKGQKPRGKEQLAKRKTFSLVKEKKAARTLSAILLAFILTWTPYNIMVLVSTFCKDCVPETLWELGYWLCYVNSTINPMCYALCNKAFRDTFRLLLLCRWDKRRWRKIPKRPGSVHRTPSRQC
# Chain of D(2) dopamine receptor (Homo sapiens) (P14416 whole entry, looked up): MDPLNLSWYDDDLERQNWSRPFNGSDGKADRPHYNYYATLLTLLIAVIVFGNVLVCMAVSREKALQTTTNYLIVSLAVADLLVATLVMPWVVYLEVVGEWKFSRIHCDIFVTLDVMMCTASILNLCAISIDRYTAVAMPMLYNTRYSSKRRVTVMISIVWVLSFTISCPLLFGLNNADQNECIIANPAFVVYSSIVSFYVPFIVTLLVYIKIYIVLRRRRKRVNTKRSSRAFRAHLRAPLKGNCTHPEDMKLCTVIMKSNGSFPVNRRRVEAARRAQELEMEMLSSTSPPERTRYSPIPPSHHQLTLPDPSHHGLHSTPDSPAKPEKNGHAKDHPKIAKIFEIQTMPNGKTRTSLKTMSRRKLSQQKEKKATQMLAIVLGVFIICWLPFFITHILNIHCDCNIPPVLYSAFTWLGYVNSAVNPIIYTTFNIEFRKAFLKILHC
# Chain of KiSS-1 receptor (Homo sapiens) (Q969F8 whole entry, looked up): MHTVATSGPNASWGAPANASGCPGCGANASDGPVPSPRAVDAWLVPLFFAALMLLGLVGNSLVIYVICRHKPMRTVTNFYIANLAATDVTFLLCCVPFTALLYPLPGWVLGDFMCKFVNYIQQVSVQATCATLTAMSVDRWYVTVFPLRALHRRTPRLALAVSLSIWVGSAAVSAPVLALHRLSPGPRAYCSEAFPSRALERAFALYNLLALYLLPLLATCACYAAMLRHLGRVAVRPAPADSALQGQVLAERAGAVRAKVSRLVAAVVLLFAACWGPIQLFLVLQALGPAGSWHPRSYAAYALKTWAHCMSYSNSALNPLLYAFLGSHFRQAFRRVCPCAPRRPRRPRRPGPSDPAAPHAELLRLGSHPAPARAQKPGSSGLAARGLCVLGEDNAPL
# Chain of 5-hydroxytryptamine receptor 2A (Homo sapiens) (P28223 whole entry, looked up): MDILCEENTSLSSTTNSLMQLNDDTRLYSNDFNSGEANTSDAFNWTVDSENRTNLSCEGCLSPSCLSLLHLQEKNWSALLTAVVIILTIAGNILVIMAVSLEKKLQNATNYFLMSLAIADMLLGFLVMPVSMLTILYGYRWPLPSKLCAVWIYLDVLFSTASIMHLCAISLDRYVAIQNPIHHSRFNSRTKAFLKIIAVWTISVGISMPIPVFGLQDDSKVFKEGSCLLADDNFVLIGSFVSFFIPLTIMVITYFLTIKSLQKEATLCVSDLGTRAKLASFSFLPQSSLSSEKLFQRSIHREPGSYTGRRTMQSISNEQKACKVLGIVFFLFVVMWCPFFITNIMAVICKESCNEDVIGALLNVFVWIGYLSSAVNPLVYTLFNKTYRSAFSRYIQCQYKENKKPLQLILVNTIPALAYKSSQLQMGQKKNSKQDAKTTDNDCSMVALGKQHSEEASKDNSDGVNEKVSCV
# Chain of Gonadotropin-releasing hormone receptor (Homo sapiens) (P30968 whole entry, looked up): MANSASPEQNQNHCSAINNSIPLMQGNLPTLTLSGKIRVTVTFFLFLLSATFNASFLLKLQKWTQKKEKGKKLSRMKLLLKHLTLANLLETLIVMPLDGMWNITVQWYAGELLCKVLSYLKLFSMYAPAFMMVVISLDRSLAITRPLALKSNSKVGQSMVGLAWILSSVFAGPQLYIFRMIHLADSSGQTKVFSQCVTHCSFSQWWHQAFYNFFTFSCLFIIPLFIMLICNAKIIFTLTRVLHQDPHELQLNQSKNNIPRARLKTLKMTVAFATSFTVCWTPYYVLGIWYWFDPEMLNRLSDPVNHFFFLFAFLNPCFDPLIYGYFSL
# Chain of Beta-2 adrenergic receptor (Homo sapiens) (P07550 whole entry, looked up): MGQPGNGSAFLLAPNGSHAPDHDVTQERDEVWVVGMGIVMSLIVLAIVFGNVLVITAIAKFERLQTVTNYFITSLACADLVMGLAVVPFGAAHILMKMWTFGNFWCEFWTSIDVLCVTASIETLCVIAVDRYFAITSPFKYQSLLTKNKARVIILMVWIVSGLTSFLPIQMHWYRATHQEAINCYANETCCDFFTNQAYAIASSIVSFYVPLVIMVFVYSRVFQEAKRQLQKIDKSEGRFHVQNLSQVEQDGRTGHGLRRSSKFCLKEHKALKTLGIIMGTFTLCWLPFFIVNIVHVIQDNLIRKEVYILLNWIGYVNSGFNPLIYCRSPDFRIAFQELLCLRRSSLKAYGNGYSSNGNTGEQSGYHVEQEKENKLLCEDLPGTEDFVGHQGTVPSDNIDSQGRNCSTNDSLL
Compound,Potency [1],Potency [2],Potency [3],Potency [4],Potency [5],Potency [6],Potency [7],Potency [8],Potency [9],Potency [10],Potency [11],Potency [12],Potency [13],Potency [14],Potency [15],Potency [16],Potency [17],Potency [18],Potency [19],Potency [20]
O=[N+]([O-])c1cc(C(F)(F)F)c(Cl)c([N+](=O)[O-])c1Cl,24.3 µM (active),9.69 µM (active),inactive,inactive,inactive,inactive,inactive,36.3 µM (active),16.2 µM (active),inactive,inactive,inactive,inactive,inactive,–,–,–,–,–,–
CC(c1ccccc1)(c1ccc(O)cc1)c1ccc(O)cc1,43.3 µM (active),inactive,inactive,inactive,inactive,inactive,inactive,–,inactive,inactive,inactive,–,inactive,inactive,45.8 µM (active),49 µM (active),inactive,61.1 µM (active),–,–
COC(=O)c1ccccc1S(=O)(=O)NC(=O)Nc1nc(C)nc(OC)n1,inactive,inactive,inactive,inactive,inactive,inactive,inactive,–,inactive,inactive,inactive,–,inactive,inactive,inactive,inactive,–,inactive,inactive,inactive
CC/C(=N\OC/C=C/Cl)C1=C(O)CC(C2CCOCC2)CC1=O (stereo unspecified),inactive,inactive,inactive,inactive,inactive,inactive,inactive,–,inactive,–,inactive,inactive,inactive,inactive,inactive,–,–,inactive,inactive,–
CCCCc1c(C)nc(NCC)nc1OS(=O)(=O)N(C)C,inactive,inactive,inactive,inactive,inactive,inactive,inactive,–,inactive,inactive,–,inactive,–,–,inactive,inactive,–,inactive,–,–
CCN(CC)c1c([N+](=O)[O-])cc(C(F)(F)F)c(N)c1[N+](=O)[O-],inactive,inactive,inactive,inactive,inactive,inactive,inactive,inactive,inactive,–,–,–,inactive,–,–,inactive,–,–,inactive,–
CC(=O)CCc1ccc2c(c1)OCO2,inactive,inactive,inactive,inactive,inactive,inactive,inactive,–,inactive,–,inactive,inactive,inactive,inactive,inactive,inactive,inactive,inactive,inactive,inactive
C(COCC1CO1)OCC1CO1 (stereo unspecified),inactive,68.6 µM (active),inactive,inactive,inactive,inactive,inactive,–,inactive,inactive,inactive,inactive,inactive,inactive,32.4 µM (active),inactive,inactive,inactive,inactive,inactive
Nc1n[nH]c(N)n1,inactive,27.8 µM (active),inactive,inactive,inactive,inactive,–,inactive,–,inactive,inactive,inactive,inactive,inactive,inactive,inactive,–,inactive,inactive,–
O=[N+]([O-])c1ccc2ccc3cccc4ccc1c2c34,inactive,61.1 µM (active),inactive,inactive,inactive,inactive,–,inactive,inactive,inactive,inactive,inactive,inactive,inactive,inactive,inactive,inactive,inactive,inactive,inactive
O=C=Nc1ccc(Cl)cc1,inactive,68.6 µM (active),inactive,inactive,inactive,inactive,inactive,inactive,–,inactive,inactive,inactive,inactive,inactive,–,inactive,inactive,–,inactive,inactive
CCO/N=C(\CC)C1=C(O)CC(c2c(C)cc(C)cc2C)CC1=O (stereo unspecified),inactive,inactive,inactive,inactive,inactive,inactive,inactive,inactive,–,inactive,–,inactive,–,–,–,inactive,–,inactive,–,–
CO/C=C(/C(=O)OC)c1ccccc1COc1cccc(C(F)(F)F)n1,inactive,inactive,inactive,inactive,inactive,inactive,–,inactive,inactive,inactive,inactive,inactive,inactive,inactive,inactive,inactive,–,–,–,inactive
CC(Cl)C(C)Cl (stereo unspecified),inactive,inactive,inactive,inactive,inactive,inactive,–,inactive,inactive,inactive,inactive,inactive,inactive,inactive,inactive,–,–,–,inactive,inactive
O=[N+]([O-])c1cc([N+](=O)[O-])c2ccccc2c1,inactive,17.2 µM (active),inactive,inactive,inactive,inactive,inactive,–,–,–,–,–,inactive,–,–,inactive,–,inactive,inactive,–
Cc1cc(C(C)(C)c2ccc(O)c(C)c2)ccc1O,58.2 µM (active),inactive,inactive,inactive,inactive,inactive,inactive,inactive,–,35.7 µM (active),inactive,inactive,inactive,inactive,–,52.3 µM (active),–,inactive,–,–
